Measurements as given in PubChem BioAssay (NCI).
About 79,000 compounds went through this panel and 15% of them were active in at least one assay; those are over-represented in the sample as a whole. Values without a mark were called inactive. Active and inactive are the calls of the source. No stated cut-off is given here; in the data, active means growth inhibition above about 70%; inactive means the rest.

Experiments:
[1] = NCI Yeast Anticancer Drug Screen. Data for the mec2-1 strain (AID 157); settings: S. cerevisiae mec2-1 strain, at 50.0 µM, active compounds read high
Method in brief: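 Growth inhibition is read against vehicle-treated controls after compound exposure of the mec2-1 yeast strain, which is defective in DNA damage repair or cell cycle control.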

[2] = NCI Yeast Anticancer Drug Screen. Data for the sgs1 mgt1 strain (AID 161);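 further: 0% = growth of cultures given vehicle only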; settings: S. cerevisiae sgs1 mgt1 strain, at 50.0 µM, active compounds read high
Method in brief: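 Compounds are added to genetically altered yeast, and growth is compared with cultures given vehicle alone to give percent inhibition.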

[3] = NCI Yeast Anticancer Drug Screen. Data for the cln2 rad14 strain (AID 165);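 further: 0% = growth equal to vehicle treated cultures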; settings: S. cerevisiae cln2 rad14 strain, at 50.0 µM, active compounds read high
Method in brief: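 Growth inhibition, relative to vehicle-treated controls, is the read-out. The test organism is a yeast strain with defined genetic alterations, cln2 rad14.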

[4] = NCI Yeast Anticancer Drug Screen. Data for the bub3 strain (AID 167); settings: S. cerevisiae bub3 mutant strain, at 50.0 µM, active compounds read high
Method in brief: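 Screening used yeast with an engineered genetic alteration affecting cell cycle control. Compound-exposed cultures were compared with vehicle cultures, and reduced growth was taken as inhibition.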

[5] = NCI Yeast Anticancer Drug Screen. Data for the mlh1 rad18 strain (AID 175); settings: S. cerevisiae mlh1 rad18 strain growth inhibition; at 50.0 µM; active compounds read high
Method in brief: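 Cells of a genetically altered yeast strain, deficient in DNA damage repair, were treated with compound. Their growth was then compared with that of vehicle-treated cultures to give inhibition.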

| Structure (SMILES) | growth inhibition [1] | growth inhibition [2] [%] | growth inhibition [3] [%] | growth inhibition [4] | growth inhibition [5] |
| --- | --- | --- | --- | --- | --- |
| Cc1ccc(C2(C(=O)O)CC2)cc1 | -25.7% | 12.3 | 21.4 | -13.8% | 5.15% |
| Cc1ccc(C(=O)N(C(C)C)C(C)C)cc1N=NN(C)C | -30.6% | -31.1 | 12.2 | -20.6% | -23.7% |
| COc1ccc2oc(=O)c(-c3csc(-c4ccccc4)n3)cc2c1 | 5.85% | -5.5 | 1.25 | -24.4% | -45.2% |
| O=CC1CCCc2ccccc21 (stereo not given) | -20.5% | -0.7 | -5.7 | 3.9% | 5.6% |
| COC(=O)NC1=Nc2ccccc2N(C(=O)Oc2ccccc2)S1 | 0.6% | 26.4 | 23.6 | 83.2% (active) | 33.9% |
| CC(C)(c1ccc(O)c(Cl)c1)c1cc(Cl)c(O)c(S(=O)(=O)O)c1 | 4.8% | 27.2 | 22.3 | 1.15% | -11.2% |
| Cn1c(CC(O)c2nc3ccccc3n2C)nc2ccccc21 (stereo not given) | -18.6% | -10.2 | -8.75 | -23.8% | -33.5% |
| O=c1c2ccccc2oc2cc3c(c(O)c12)CCCC3 | -13.9% | -14.5 | -6.95 | 3.15% | -2.95% |
| CC(C)CC(Nc1ccc2ccccc2c1)C(N)=O (stereo not given) | -44.4% | 10.2 | 8.65 | 10.8% | -3.4% |
| CCCC1CCCC12CCc1ccccc1C2=O (stereo not given) | -6.15% | -11.1 | 10.1 | -5.8% | 1.15% |
| O=C1NC(=O)C(=Nc2cccc3c(=O)[nH][nH]c(=O)c23)C(c2nc3ccccc3s2)C1=O (stereo not given) | -9.7% | -12.8 | 8.7 | -3.05% | 4.7% |
| O=C1NC(=O)C(=CN2C(=O)/C(=C/c3ccc(O)cc3)SC2=S)C(=O)N1 | -5.7% | 23.1 | 9.15 | 1.8% | 14.7% |
| C/C(C=C(C#N)C#N)=C\c1cccc(F)c1 | 28.3% | 50.6 | 48.1 | 17.5% | 53.8% |
| C=CCNc1ccc(Cl)cc1Cl | -6.25% | -21.9 | -54.4 | -8.75% | 12.6% |
| CCOC(C)=C(C#N)C#N | -9.4% | 8.95 | -7.85 | -10.2% | 4.9% |
| Cc1ccc(C2=CC(=O)/C(=C\C(=O)c3ccc(Br)cc3)O2)c(C)c1 | 77.8% (active) | 62.1 | 34.8 | 52.2% | 71.9% (active) |
| O=C1CSC(c2ccccn2)N1CCN1C(=O)CSC1c1ccccn1 (stereo not given) | -0.85% | -15.9 | -4.35 | -8.05% | 6.65% |
| Nc1ccncn1 | -0.85% | -2.45 | -5 | -4.35% | -13.8% |
| c1ccc2c(c1)C1c3ccccc3C2C2OC12 (stereo not given) | 1.5% | -4 | -2.9 | -10.1% | 34.4% |
| Brc1cc2ccccc2nc1-c1ccccc1 | -7.95% | 1 | -23.4 | 5.05% | 10.1% |

| Structure (SMILES) | growth inhibition [1] | growth inhibition [2] [%] | growth inhibition [3] [%] | growth inhibition [4] | growth inhibition [5] |
| --- | --- | --- | --- | --- | --- |
| O=C(OC1C#CCSCC#C/C=C\1)c1cnc2ccccc2n1 (stereo not given) | -13.4% | -24.3 | -11.2 | -2.55% | -23% |
| NC1c2c(Br)sc(N3CCCC3)c2C(=O)C1O (stereo not given) | -3.5% | -5.25 | -5.35 | -16.4% | -30.3% |
| O=C(O)c1cccc2c1C1CCC2c2cccc(C(=O)O)c21 | 0.95% | 15.6 | 3.05 | -2.6% | 9.7% |
| CC(=S)N=Cc1c(C)[nH]n(-c2ccccc2)c1=O | -29.8% | -41.4 | 19.6 | -57.7% | -31.9% |
| CCOC(=O)c1nc2cc(C(F)(F)F)ccc2nc1Nc1ccc(OC)c(OC)c1 | -6.15% | -16.9 | -12.4 | -12.8% | -14% |
| CC1=CCCC(C)(C)C1/C=C/C(C)=N/NC(=O)Nc1ccccc1 (stereo not given) | -6.2% | 0.25 | -8.85 | 8.85% | 16.4% |
| c1ccc(C(NC2=NCCO2)C2CC2)cc1 (stereo not given) | -18.4% | -9.1 | 23.3 | -9.55% | -54.9% |
| CNc1ccccc1C(=O)N/N=C/c1cccc([N+](=O)[O-])c1 | 1.05% | -39 | -8.6 | 32.5% | -8.9% |
| CC(CCC(=O)O)[C@H]1CCC2[C@@H]3C(=O)C[C@@H]4CC(O)CC[C@]4(C)C3CC[C@@]21C (stereo not given in full) | 18.1% | 41.5 | 35.8 | 19.9% | 23.1% |
| CC(C)NC(=O)c1ccccc1Sc1ccccc1CN(C)C(C)C | 5.5% | 7.1 | 6.55 | 8.9% | 6.75% |
| CCC(C)OC(=O)/C(Br)=C1/OC(=O)c2ccccc2-c2ccccc21 (stereo not given) | -15.8% | -0.35 | -13.4 | -42.5% | -7.2% |
| O=C(CSc1nnc(-c2ccc(N=Cc3ccc(Cl)cc3)cc2)o1)Nc1ccc(Cl)cc1 | -41% | -2.25 | -66 | -11.8% | 0% |
| CCCCc1c2c(nc3c1CCCC3=O)C(=O)CCC2 | -1.95% | -14.7 | 2 | -2.45% | -9.15% |
| O=[N+]([O-])c1cc([N+](=O)[O-])c(/C=C/c2ccccc2Cl)cc1/C=C/c1ccccc1Cl | 13.4% | 15.8 | -19.6 | 0.05% | 0.5% |
| COc1cc(-c2cc(=O)c3cc4c(=O)cc(-c5cc(OC)c(OC)c(OC)c5)oc4cc3o2)cc(OC)c1OC | 1.25% | 11.2 | -75 | -7.7% | -5% |
| Cc1cccc[n+]1CCC(N)=O | -26.8% | -1.85 | 5.5 | -15.8% | -6.25% |
| CCCCOCCOC(=O)CCCCCC1C=CCCC1 (stereo not given) | 8.4% | 8.65 | -18.6 | -8.35% | 4.95% |
| CCC(C(=O)O)C(C)(C)C (stereo not given) | 0.55% | 1.8 | -4.9 | -0.3% | 9.3% |
| CC(NC(=O)CN)C(=O)O (stereo not given) | -8.55% | -8.45 | -22.6 | 5.15% | 4.4% |
| COc1ccc(-c2cc(-c3ccccc3)c(-c3ccccc3)nn2)cc1CN1CCOCC1 | -29.2% | -17.1 | 10.7 | -5.05% | -7.85% |
